Results reported in PubChem BioAssay AID1159580 (chemical genetic matrix, 2015).
Several values for one entry are separate records, joined by “and”; a condition that tells them apart may be missing. Equal values may be shown once. Out of some 5,500 compounds screened, about 2,000 (36%) were called active. About 18% were inconclusive and are not listed. Rule as the data show it: active = normalized growth mostly below about 0.91 (no sharp cut-off); inconclusive = no clear call, values can overlap the other calls; inactive = mostly above about 0.92. This is one part of the list.

Assay: chemical genetic growth profiling, strain panel (AID 1159580);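 also: tested at 20 µM; growth read once vehicle control cultures reached saturation at 30 °C; 1 = growth at the plate median or of vehicle wells; lower values mean less growth of the strain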
Settings: S. cerevisiae deletion strains, growth OD

Measured: normalized growth

CCc1nc(N)nc(N)c1-c1ccc(Cl)cc1
inactive: locus YAL013W, strain DEP1, hits give low values 1.02 | locus YAL021C, strain ccr4, hits give low values 0.951 | locus YAL026C, strain drs2, hits give low values 0.967 | locus YAL030W, strain snc1, hits give low values 0.977 | locus YBL061C, strain skt5, hits give low values 0.97 | locus YBR009C, strain hhf1, hits give low values 0.997 | locus YBR021W, strain FUR4, hits give low values 1.02 | locus YBR023C, strain chs3, hits give low values 0.999 | locus YBR171W, strain sec66, hits give low values 0.969 | locus YBR229C, strain ROT2, hits give low values 1.01 | locus YBR231C, strain swc5, hits give low values 0.971 | locus YBR279W, strain paf1, hits give low values 0.994 | locus YCL011C, strain gbp2, hits give low values 0.978 | locus YCL016C, strain dcc1, hits give low values 0.997 | locus YCL029C, strain bik1, hits give low values 0.988 | locus YCL061C, strain MRC1, hits give low values 0.958 | locus YCL069W, strain vba3, hits give low values 0.986 | locus YCR088W, strain abp1, hits give low values 0.977 | locus YDL005C, strain med2, hits give low values 0.972 | locus YDL035C, strain GPR1, hits give low values 0.995 | locus YDL040C, strain nat1, hits give low values 0.973 | locus YDL074C, strain BRE1, hits give low values 0.987 | locus YDL101C, strain DUN1, hits give low values 1 | locus YDL134C, strain PPH21, hits give low values 1.01 | locus YDL185W, strain tfp1, hits give low values 1 | locus YDL192W, strain arf1, hits give low values 1 | locus YDR001C, strain nth1, hits give low values 0.969 | locus YDR101C, strain arx1, hits give low values 0.987 | locus YDR137W, strain rgp1, hits give low values 1.02 | locus YDR150W, strain NUM1, hits give low values 1.01 | locus YDR159W, strain sac3, hits give low values 0.955 | locus YDR162C, strain NBP2, hits give low values 1.01 | locus YDR195W, strain ref2 0.979 | locus YDR297W, strain sur2, hits give low values 0.987 | locus YDR318W, strain mcm21, hits give low values 0.976 | locus YDR334W, strain swr1, hits give low values 0.936 | locus YDR335W, strain msn5, hits give low values 0.973 | locus YDR388W, hits give low values 0.974 | locus YDR392W, strain spt3, hits give low values 1.02 | locus YDR502C, strain sam2, hits give low values 0.996 | locus YEL003W, strain gim4, hits give low values 0.97 | locus YEL037C, strain rad23, hits give low values 0.969 | locus YEL061C, strain CIN8 (second series), hits give low values 0.966 | locus YEL061C, strain CIN8, hits give low values 1.01 | locus YER015W, strain faa2, hits give low values 0.985 | locus YER016W, strain bim1, hits give low values 1.01 | locus YER110C, hits give low values 0.999 | locus YER111C, strain swi4, hits give low values 0.983 | locus YER155C, strain BEM2 (second series), hits give low values 0.933 | locus YER155C, strain BEM2, hits give low values 1.01 | locus YER167W, strain BCK2, hits give low values 1.01 | locus YFR010W, strain ubp6, hits give low values 0.931 | locus YGL078C, strain dbp3, hits give low values 1 | locus YGL086W, strain mad1, hits give low values 0.994 | locus YGL167C, strain pmr1, hits give low values 0.981 | locus YGL173C, strain kem1, hits give low values 0.982 | locus YGL227W, strain vid30, hits give low values 0.959 | locus YGL240W, strain doc1, hits give low values 0.97 | locus YGL248W, strain PDE1, hits give low values 1.01 | locus YGL253W, strain hxk2, hits give low values 0.97 | locus YGR078C, strain PAC10, hits give low values 1 | locus YGR135W, strain pre9, hits give low values 0.979 | locus YGR229C, strain SMI1, hits give low values 1.01 | locus YGR252W, strain gcn5, hits give low values 0.981 | locus YHR013C, strain ard1, hits give low values 0.886 | locus YHR027C, strain rpn1, hits give low values 0.976 | locus YHR030C, strain SLT2, hits give low values 1.01 and 1.05 | locus YHR079C, strain IRE1 (second series), hits give low values 0.987 | locus YHR079C, strain IRE1, hits give low values 1.07 | locus YHR094C, strain hxt1, hits give low values 1 | locus YHR129C, strain ARP1, hits give low values 1.01 | locus YHR142W, strain chs7, hits give low values 0.95 | locus YHR200W, strain rpn10, hits give low values 1 | locus YIL066C, strain RNR3, hits give low values 1.01 | locus YIL073C, strain SPO22, hits give low values 1.31 | locus YIL125W, strain kgd1, hits give low values 1.01 | locus YIR030C, strain dcg1, hits give low values 1 | locus YJL092W, strain hpr5, hits give low values 0.956 | locus YJL095W, strain BCK1 (second series), hits give low values 0.979 | locus YJL095W, strain BCK1, hits give low values 0.982 and 1.04 | locus YJL115W, strain asf1, hits give low values 0.961 | locus YJL129C, strain trk1, hits give low values 0.927 | locus YJL134W, strain LCB3, hits give low values 1.01 | locus YJL154C, strain vps35, hits give low values 0.954 | locus YJL164C, strain tpk1, hits give low values 1 | locus YJL166W, strain qcr8, hits give low values 0.944 | locus YJL168C, strain set2, hits give low values 1 | locus YJL187C, strain SWE1 (second series), hits give low values 0.982 | locus YJR043C, strain POL32, hits give low values 0.992 | locus YJR066W, strain TOR1, hits give low values 0.994
active: locus YDR069C, strain doa4, hits give low values 0.898
